Screening results from PubChem.
ALOX12 inh: blocks human arachidonate 12S-lipoxygenase | Potency, µM (highest dose often 108 µM), for inactives: at the top dose activity change, negative = inhibition, most hits filed as inhibitors | purified 12hLO, xylenol orange hydroperoxide absorbance | hit rate 1.1% among 580,000 | AID 1671190
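Hydroperoxide product was detected by ferrous iron/xylenol orange as the 573 to 405 nm absorbance ratio. Arachidonic acid at 40 uM (final) was turned over for 30 min at room temperature by 150 nM human 12hLO, pH 7.0 Hepes buffer, after 15 min compound preincubation.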
TDP1 cell noCPT: qHTS for Inhibitors of human tyrosyl-DNA phosphodiesterase 1 (TDP1): qHTS in cells in absence of CPT; DT40 Tdp1-/- hTDP1 cells, no CPT, ATP luminescence, 48 h; Potency, µM (top dose mostly 46.2 µM), for the others: at the top dose activity change, negative = growth inhibition, usual class: inhibitors; hit rate 15% among 420,000; AID 686978, 2013; further: nearly all actives have a fitted effect of over 55% in size
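Stably hTDP1-transfected Tdp1-null chicken DT40 cells were treated with library compounds minus camptothecin and grown for at least 48 hr at 37 °C, after which cellular ATP was quantified by luminescence.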
RORg inh: inhibitors of mouse ROR gamma transcriptional activity; Drosophila S2 Gal4-RORgamma UAS-luciferase reporter, 20 h; hit rate 5.4% among 310,000; Potency, µM (highest dose often 53.6 µM), for inactives: at the highest dose activity change, negative = inhibition, actives largely listed as inhibitors; P51450; further: nearly all actives have a fitted effect of over 60% in size
Target sequence (P51450 whole entry, looked up, the tested form may be a part): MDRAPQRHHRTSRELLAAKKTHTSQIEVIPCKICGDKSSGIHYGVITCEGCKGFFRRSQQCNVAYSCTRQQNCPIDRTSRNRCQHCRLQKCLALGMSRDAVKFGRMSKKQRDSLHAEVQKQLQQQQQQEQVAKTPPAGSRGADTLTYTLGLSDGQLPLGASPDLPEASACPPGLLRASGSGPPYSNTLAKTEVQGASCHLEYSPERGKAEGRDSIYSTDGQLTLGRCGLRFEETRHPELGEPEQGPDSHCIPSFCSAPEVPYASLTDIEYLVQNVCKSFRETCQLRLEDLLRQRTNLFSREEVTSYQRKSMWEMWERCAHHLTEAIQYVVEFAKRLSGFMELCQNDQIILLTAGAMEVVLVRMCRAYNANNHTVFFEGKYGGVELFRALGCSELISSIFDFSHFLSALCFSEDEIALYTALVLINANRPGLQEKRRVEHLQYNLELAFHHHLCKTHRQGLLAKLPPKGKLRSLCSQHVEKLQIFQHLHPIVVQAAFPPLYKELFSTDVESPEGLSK
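Luciferase reporter read in Schneider cells carrying Gal4-RORγ (mouse) and UAS-Photinus luciferase; cells given compound 1 h before 700 uM copper sulfate induction, then incubated 20 h at ambient temperature.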
Gal4-VP16 FLuc: inhibits Gal4-VP16 luciferase reporter, ROR gamma counter-screen | Drosophila S2 Gal4-VP16 UAS-luciferase, luminescence, 20 h | Potency, µM (titrated, usually from 53.6 µM), for the others: at the top dose activity, negative = inhibition, most hits filed as inhibitors | hit rate 3.5% among 310,000;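 further: Gal4-VP16 expression switched on by copper sulfate through the metallothionein promoter; nearly all actives have a fitted effect of over 50% in size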
TDP1 cell CPT: DT40-hTDP1 cell growth loss with CPT. chicken DT40 Tdp1-/-;hTDP1 cells + 20 nM CPT, ATP luminescence, 48 h. Potency, µM (series often up to 46.2 µM), for the others: at the highest dose activity change, negative = growth inhibition, most hits filed as inhibitors. hit rate 12% among 420,000. AID 686979; further: nearly all actives have a fitted effect of over 55% in size
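Chicken DT40 Tdp1-/- cells stably complemented with human TDP1 were seeded at 400 cells/well in medium containing 20 nM camptothecin, exposed to pin-transferred compounds, and grown at 37 °C for at least 48 hr. Viability was read as ATP luminescence.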
ELG1 repair inh: ELG1-dependent DNA repair inhibition; hit rate 2.3% among 330,000; Potency, µM (highest dose often 46.1 µM), for inactives: at the highest dose activity change, negative = inhibition, most hits filed as inhibitors; AID 504467; HEK293T ELG1-luciferase reporter, luminescence, 16 h; DNA damage induced by 5-fluorouridine; further: nearly all actives have a fitted effect of over 55% in size
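In this reporter screen, reduction of luminescence relative to DMSO vehicle indicated activity. Compounds and 5-fluorouridine were added together to 2,000 cells per well, incubated for 16 hr at 37 °C, then developed with ONE-Glo.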
Numbers without * were called inactive; u = inconclusive; x = no result shown; [ ] = dose if it differs, or a comment. Most compounds without a hit are left out; they make up all but 15% or so of the library. The call rests on the fitted dose curve; in most records, active means well fitted curve in the direction sought with a large enough effect; inconclusive means small, poorly fitted or top-dose-only effect, or another doubt; inactive means no such curve, though single readings can be large; an effect the other way counts as inactive or inconclusive. On the % scale 0 is the no-effect control and ±100 the full control effect; potency means the concentration at half of the fitted maximal effect.

SMILES | ALOX12 inh | TDP1 cell noCPT | RORg inh | Gal4-VP16 FLuc | TDP1 cell CPT | ELG1 repair inh
CN1CCN(C(=O)[C@@H]2CCC[C@@H](NC(=O)NC3CCCC3)CN(C)C(=O)C2)CC1 | 26.0%[176 µM] | x | x | x | x | x
CC(C)NC(=O)CN1CCN(C(=O)c2cc(-c3ccccn3)nc3ccccc23)CC1 | 0.4% | x | x | x | x | x
O=C(c1ccccc1F)N1CCC2CC1c1cc(-c3ccc4c(c3)OCO4)ccc12 (configuration not stated) | -12.1% | 20.6µM* | x | x | u | x
COc1cc2nc(-c3ccc(N4CCN(C)CC4)cc3)nc(NCCN3CCOCC3)c2cc1OC | -35.1%[57.4 µM] | x | x | x | x | x
O=C(NCc1ccccc1)N1CCN(c2ccc(F)cc2)CC1 | 45.7% | 14.6µM* | -16.2% | 4.8% | 18.4µM* | 0.4%
CC(=O)NCc1cc(C)cc2c(C)c(C)[nH]c12 | -12.4% | x | x | x | x | x
COc1cc2c(cc1OC)C(c1cccs1)N(C(=S)NC(C)C)CC2 (configuration not stated) | 158.3% | 14.6µM* | -6.3% | -9.4% | u | -21.6%
COc1ccc(C(=O)O/N=C(\N)Cc2ccc(Cl)c(Cl)c2)cc1OC | -3.9% | u | u | 6.31µM* | 16.4µM* | 18.4µM*
O=C1CCCCCN1C1CCN(Cc2cccc3ccccc23)CC1 | 22.1%[176 µM] | x | x | x | x | x
Cc1cc(O)cc(C)c1NS(=O)(=O)c1ccc2ccccc2c1 | u | 25.9µM* | 1.3% | -2.6% | u | -11.5%
CCSc1ccc([C@@H]2[C@@H]3C(=O)N(CC)C(=O)[C@@H]3[C@]3(C(=O)OC)CCCCN23)cc1 | -16.8% | 23.1µM* | x | x | 16.4µM* | -3.6%
CC(C)(CNC(=O)c1cc(-c2ccc(Cl)cc2)on1)N1CCOCC1 | 8.0% | x | x | x | x | x
NC(Cc1ccc(Cl)cc1)c1csc(Nc2cc(NCCCO)ncn2)n1 (configuration not stated) | u | 14.6µM* | x | x | u | x
CCN1CCN(c2ccc(NC(=O)COc3ccc(Cl)cc3C)cc2)CC1 | u | u | x | x | 18.4µM* | u
CCCNc1ncnc2c1c(-c1ccccc1)cn2-c1ccccc1 | u | 23.1µM* | x | x | 14.6µM* | x
COc1ccc(CNC(=O)[C@H]2CCC[C@H]2NC(=O)c2ccc(OC)nc2)cc1 | 3.3% | x | x | x | x | x
C#CC1(O)CCCC2C3CCC4CC(OC(C)=O)CCC4(C)C3C(=O)CC21C (configuration not stated) | 0.7% | 20.6µM* | x | x | 23.1µM* | x
Cc1ccc(S(=O)(=O)Nc2ccc3c(c2)C(=O)N([C@@H](C)CO)C[C@@H](C)[C@@H](CN(C)C(=O)NC(C)C)OCCCC[C@H](C)O3)cc1 | -16.6% | u | x | x | -18.1% | x
Cc1ccc(CN2C[C@@H]3C(=O)N(CCCN4CCCC4=O)C(=O)[C@@H]3C2)cc1 | 94.8% | x | x | x | x | x
O=C(NC1C[C@H]2CC[C@@H](C1)N2C(=O)C1CCC1)c1ccncc1 (some centres not stated) | 25.4% | x | x | x | x | x
O=C(CSc1ccc(F)cc1)Nc1nnc(-c2ccco2)o1 | -6.6% | u | x | x | u | 23.8%
O=C(NCC(=O)N(Cc1ccco1)C(C(=O)NC1CCCC1)c1ccncc1)c1cccs1 (configuration not stated) | u | -15.8% | 5.0% | -0.5% | 4.3% | u
CC(CCc1ccccc1)NC(=O)C12CC3CC(CC(C3)C1)C2 (configuration not stated) | 46.3% | x | x | x | x | x
CCc1ccc(C(=O)c2cn(CC(=O)Nc3cc(C)ccc3C)c3nc(C)ccc3c2=O)cc1 | u | -13.2% | x | x | -13.3% | x
NC(=O)C(Oc1ccccc1Cl)c1ccccc1 (configuration not stated) | 32.8% | x | x | x | x | x
SMILES | ALOX12 inh | TDP1 cell noCPT | RORg inh | Gal4-VP16 FLuc | TDP1 cell CPT | ELG1 repair inh
Cc1cc(C)cc(Cn2c3ccc(NC(=O)NCc4ccccc4)cc3c(=O)n2C)c1 | -17.0% | u | x | x | u | x
CC(C)c1cnc(C2CCN(C(=O)OC(C)(C)C)CC2)[nH]1 | 2.0%[12.5 µM] | x | x | x | x | x
CC(=O)NC1=NN(C(C)=O)C(c2cc(Br)ccc2OCc2ccc(C)cc2)S1 (configuration not stated) | -22.8% | x | x | x | x | x
COc1ccc(NS(=O)(=O)c2ccc(C)c(C(=O)NC3CCN(Cc4ccccc4)CC3)c2)cc1 | u | u | 10.8% | -0.9% | 16.4µM* | -19.4%
O=C(NC(=S)Nc1ccc(C(F)(F)F)cc1)c1csnn1 | u | -21.7% | 7.94µM* | u | u | 11.7%
CCC(C)(c1nnnn1-c1c(C)cccc1C)N(N=O)c1cccc(C(F)(F)F)c1 (configuration not stated) | -12.7% | 20.6µM* | 25.1% | -7.3% | 25.9µM* | -1.6%
CCc1nc(SCC(=O)Nc2cc(C)on2)c2c(=O)n(C)c(=O)n(C)c2n1 | 47.8% | u | -8.1% | -7.2% | u | -16.1%
COCCNc1nc(NCc2cccc(Cl)c2)c2cnn(C)c2n1 | u | 14.6µM* | x | x | u | x
O=C(c1cccc(Cl)c1)N1CCn2c(nn(-c3ccc(C(F)(F)F)cc3)c2=O)C1 | 14.5% | x | x | x | x | x
COc1cc2oc(=O)cc(-c3ccc(-c4ccc(O)cc4)cc3)c2c(OC)c1OC | -21.3% | 18.4µM* | -21.6% | u | u | u
CC(C)Oc1ccc(CNC(=O)C2Cn3cccc3C(=O)N2)cc1 (configuration not stated) | 31.5% | x | x | x | x | x
O=C(/C=C/c1ccccc1)NC(=S)Nc1ccc(N2CCOCC2)cc1 | -5.7% | -29.5% | 1µM* | 3.16µM* | u | 1.4%
CCOc1cc(/C=N/n2cnnc2)ccc1OCC(=O)Nc1ccccc1OC | -14.5% | 8.2µM* | -1.8% | -2.3% | -8.0% | -5.2%
CCOc1ccccc1Nc1nc(-c2sc(NC(=O)c3ccccc3)nc2C)cs1 | x | x | u | 4.6% | x | -21.9%
O=[N+]([O-])c1cccc(/C=N/N=C(c2ccccc2)c2ccccc2)c1 | 3.7% | x | x | x | x | x
COc1cc(/C=C2/C(=O)NN(c3cccc(F)c3)C2=O)ccc1OC(=O)c1ccco1 | 44.7µM* | 16.4µM* | -9.2% | u | u | u
CCc1ccc(-c2cc(C(F)(F)F)n3nc(C(=O)NCc4cnn(C)c4)cc3n2)s1 | -0.8% | x | x | x | x | x
Cc1cccc(Cn2c(Sc3nncn3C)nc3c2c(=O)[nH]c(=O)n3C)c1 | 14.3% | x | x | x | x | x
Cc1ccc(-n2c(CNc3cccc(Cl)c3)n[nH]c2=S)cc1 | u | -5.7% | u | -14.8% | 3.1% | 14.5%
O=C(Cc1ccsc1)N[C@@H]1COCC[C@@H]1OCc1cscn1 | 12.8% | x | x | x | x | x
